Screening data from PubChem.
Tau fluor counter: counter-screen for tau fibril formation inhibitors. tau K18 P301L Alexa594 fluorescence, heparin fibrillization. 280,000 compounds, 0.93% hits. Potency, µM (series often up to 57.7 µM). AID 1463; also: nearly all actives have a fitted effect of over 55% in size
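Human K18 P301L tau (15 uM unlabeled plus 0.24 uM Alexa 594-labeled, final) in 100 mM sodium acetate pH 7 was mixed with compound and 20 uM heparin and incubated 6 hr at 37 C.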
Tau FP inhib: blocks human tau fibril formation measured by polarization. P10636. K18 P301L tau heparin fibrillization, Alexa594 FP, 6 h. Potency, µM (titrated, usually from 57.7 µM), hits mostly inhibitors. 280,000 compounds, 0.39% hits; also: nearly all actives have a fitted effect of over 55% in size
Target sequence (P10636 561-689 P618L limits assumed): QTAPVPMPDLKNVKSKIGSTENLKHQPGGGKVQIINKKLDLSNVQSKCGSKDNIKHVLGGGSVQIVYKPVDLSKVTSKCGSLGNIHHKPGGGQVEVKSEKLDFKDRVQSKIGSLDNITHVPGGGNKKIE
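Recombinant K18 P301L […], labeled with Alexa 594 at 0.24 uM over 15 uM unlabeled; heparin inducer 20 uM final; 37 C, 6 hr; FP endpoint.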
Tau fibril ThT: tau fibrillization inhibition (ThT binding). recombinant tau K18 P301L, heparin-induced fibrillization, ThT fluorescence. 270,000 compounds, 2.1% hits. Potency, µM (doses to about 57.4 µM), actives largely listed as inhibitors. P10636. AID 1460; also: nearly all actives have a fitted effect of over 55% in size
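Using a mix of unlabeled (15 uM) and Alexa 594-labeled (0.24 uM) tau K18 P301L, heparin-triggered fibrillization over 6 hr at 37 C was scored by ThT fluorescence.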
RGS12 GoLoco inh: blocks human Gai1 binding to RGS12 GoLoco peptide, red readout; P63096; Gai1:RGS12 GoLoco peptide FP, rhodamine, 10 min; 230,000 compounds, 0.44% hits; Potency, µM (series often up to 61.6 µM), most hits filed as inhibitors; active = well fitted inhibition curve with a large enough effect, not every such curve was filed as active; inactive = no such curve, though single readings can be large or run the other way; also: nearly all actives have a fitted effect of over 30% in size
JMJD2E inh: JMJD2E (human) inhibition. B2RXH2. JMJD2E catalytic domain, FDH-coupled NADH fluorescence (FDH is formaldehyde dehydrogenase). Potency, µM (highest dose often 57.1 µM), hits mostly inhibitors. 230,000 compounds, 1.6% hits. AID 2147; active = well fitted inhibition curve with a large enough effect, not every such curve was filed as active; inconclusive = small, poorly fitted or top-dose-only effect, or another doubt; inactive = no such curve, though single readings can be large or run the other way; also: nearly all actives have a fitted effect of over 50% in size
Target sequence (B2RXH2 1-337 limits assumed): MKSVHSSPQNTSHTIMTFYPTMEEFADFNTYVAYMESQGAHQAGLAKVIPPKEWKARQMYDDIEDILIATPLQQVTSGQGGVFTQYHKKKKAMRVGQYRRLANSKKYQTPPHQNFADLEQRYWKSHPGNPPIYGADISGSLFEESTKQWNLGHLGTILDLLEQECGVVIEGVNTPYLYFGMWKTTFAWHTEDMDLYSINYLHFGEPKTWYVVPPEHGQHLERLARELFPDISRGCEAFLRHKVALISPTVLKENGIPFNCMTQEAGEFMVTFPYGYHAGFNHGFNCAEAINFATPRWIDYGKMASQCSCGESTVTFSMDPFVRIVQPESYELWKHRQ
Hits are given with their value; [ ] = another dose, or the depositor's remark. Shown are actives, neighbours in structure and some others; about 3.4% of the full set was active somewhere. Unless noted, calls follow the shape of the dose curve; as a rule, active = well fitted curve in the direction sought with a large enough effect; inconclusive = small, poorly fitted or top-dose-only effect, or another doubt; inactive = no such curve, though single readings can be large; an effect the other way counts as inactive or inconclusive.

Screening COc1ccc(OC)c(NC(=S)N(CCc2c(C)[nH]c3ccccc23)Cc2cccs2)c1 returned Tau fluor counter 7.1µM[quencher], Tau FP inhib inactive, Tau fibril ThT inactive, RGS12 GoLoco inh inactive and JMJD2E inh inactive.
For CCOC(=O)C1=C(CSc2nc3c(cc2C#N)CN(C)CC3)OC(N)=C(C#N)C1c1ccccc1 (centres undefined) the results were Tau fluor counter inconclusive, Tau FP inhib inactive, Tau fibril ThT 28.2µM, RGS12 GoLoco inh inactive and JMJD2E inh inconclusive.
`COc1ccc(NCc2cc3cc4c(cc3n(CC(=O)Nc3ccc(C)c(C)c3)c2=O)OCO4)cc1` gave Tau fluor counter inconclusive, Tau FP inhib inconclusive and Tau fibril ThT inactive.
`COc1cc(OC)nc(-n2ncc(Br)c(Br)c2=O)n1` gave Tau fluor counter inactive, Tau FP inhib inconclusive, Tau fibril ThT 10µM, RGS12 GoLoco inh inactive and JMJD2E inh inactive.
Screening COc1ccc(N=Cc2c(O)ccc3ccccc23)cc1 returned Tau fluor counter inconclusive, Tau FP inhib inactive, Tau fibril ThT 8.9µM, RGS12 GoLoco inh inactive and JMJD2E inh inactive.
For COc1cc(Cl)c(C)cc1NC(=O)c1cnc(N2CCOCC2)c2ccccc12 the results were Tau fluor counter inactive, Tau FP inhib inactive and Tau fibril ThT inactive.
`O=C1/C(=C\c2ccco2)SC(=S)N1c1ccc(O)cc1` gave Tau fluor counter inconclusive, Tau FP inhib inactive, Tau fibril ThT 18µM, RGS12 GoLoco inh inactive and JMJD2E inh inconclusive.
`CC1CCCN(c2cc3c(cc2[N+](=O)[O-])C(=O)N(c2ccccc2)C3=O)C1` (centres undefined) gave Tau fluor counter inactive, Tau FP inhib inactive, Tau fibril ThT inactive, RGS12 GoLoco inh inactive and JMJD2E inh inactive.
Screening COc1ccc(-c2cc(-c3ccccc3)c(C#N)c(SCC(=O)Nc3ncc(C)s3)n2)cc1 returned Tau fluor counter inactive, Tau FP inhib 28.2µM, Tau fibril ThT inactive, RGS12 GoLoco inh inactive and JMJD2E inh inconclusive.
For N#CSCC(=O)c1cccc2ccccc12 the results were Tau fluor counter inactive, Tau FP inhib inconclusive, Tau fibril ThT 25µM, RGS12 GoLoco inh inactive and JMJD2E inh inactive.
For Cc1cc(C)nc(N/N=C/C2=C(N3CCOCC3)C(=C/c3ccccc3)/CC2)n1 the results were Tau fluor counter inactive, Tau FP inhib inactive, Tau fibril ThT inactive, RGS12 GoLoco inh inactive and JMJD2E inh inactive.
`O=C(Nc1ccc(O)c(-c2nc3ccccc3s2)c1)c1cccs1` gave Tau fluor counter inactive, Tau FP inhib inactive, Tau fibril ThT inactive, RGS12 GoLoco inh inactive and JMJD2E inh inactive.
O=C(Nc1ccc(OCc2cc(=O)n3ccsc3n2)cc1)c1ccc(F)cc1 was read as Tau fluor counter inactive, Tau FP inhib inactive and Tau fibril ThT inconclusive.
For COc1cccc(-c2nn(C)c3sc(C(=O)Nc4ccc5c(c4)OCCO5)cc23)c1 the results were Tau fluor counter inactive, Tau FP inhib inactive, Tau fibril ThT inactive, RGS12 GoLoco inh inactive and JMJD2E inh inactive.
CCOC(=O)c1cc(-c2ccc(F)cc2)n(CCC(=O)Nc2nc3ccc(OC)cc3s2)c1C was read as Tau fluor counter inactive, Tau FP inhib inconclusive and Tau fibril ThT inactive.
Screening CC1CCCN(C2=C(Cl)C(=O)N(c3cccc(Cl)c3)C2=O)C1 (centres undefined) returned Tau fluor counter inconclusive, Tau FP inhib 17.8µM, Tau fibril ThT 14.1µM, RGS12 GoLoco inh inactive and JMJD2E inh inactive.
For CC(C)(C)C1CCC(OC(=O)C[N+]2(C)CCCCC2)CC1 (centres undefined) the results were Tau fluor counter inactive, Tau FP inhib inactive, Tau fibril ThT inactive, RGS12 GoLoco inh 8.91µM and JMJD2E inh inconclusive.
Screening COc1c(C)cccc1C(=O)Nc1ccc(Cl)c(-c2nc3cc(C)ccc3o2)c1 returned Tau fluor counter inactive, Tau FP inhib inactive and Tau fibril ThT inactive.
Cc1cc(C)c2c(c1)NC(=O)C2(O)CC(=O)c1cccs1 (centres undefined) was read as Tau fluor counter inactive, Tau FP inhib inactive, Tau fibril ThT inconclusive, RGS12 GoLoco inh inactive and JMJD2E inh inactive.
Screening CN(c1ccccc1)S(=O)(=O)c1cccc(NC(=O)c2ccc3ncsc3c2)c1 returned Tau fluor counter 15.8µM[quencher], Tau FP inhib inconclusive, Tau fibril ThT inactive, RGS12 GoLoco inh inactive and JMJD2E inh inactive.
O=C(NCCC1=CCCCC1)C1CCN(C(=O)N2CCOc3ccccc32)CC1 was read as Tau fluor counter 2.82µM[quencher], Tau FP inhib inconclusive and Tau fibril ThT inactive.
`CCCn1c(/N=C/c2c[nH]c3ccccc23)nc2ccccc21` gave Tau fluor counter inconclusive, Tau FP inhib inconclusive, Tau fibril ThT inactive, RGS12 GoLoco inh inactive and JMJD2E inh inactive.
